Growth data for eight molecules are collected here from PubChem BioAssay (NCI).

Common to all, as to assay: NCI-60 one-dose screen, 48 h (100 = growth as untreated, 0 = no growth, -100 = all killed)
Holding throughout (details): 10 µM unless noted

The test system of test [1] is HCT-15 colon.
The subject of test [2] is HT29 colon.
For test [3], the system named is SNB-75 CNS.
For test [4], the system named is SNB-19 CNS.
For test [5], the system named is U251 CNS.
For test [6], the system named is PC-3 prostate.
Test [7] concerns UACC-62 melanoma.
Test [8] relates to LOX IMVI melanoma.
Test [9] concerns SK-MEL-28 melanoma.
In test [10] the test system is SK-MEL-2 melanoma.
The test system of test [11] is EKVX NSCLC.
Test [12] has as its system SN12C renal.
Test [13] relates to UO-31 renal.
The test system of test [14] is TK-10 renal.
Test [15] relates to ACHN renal.
For test [16], the system named is CAKI-1 renal.
In test [17] the test system is A498 renal.
Test [18] deals with CCRF-CEM leukemia.
Test [19] has as its system MOLT-4 leukemia.
In test [20] the test system is SK-MEL-5 melanoma.

The structures appear in SMILES notation. This is part of a sample that, as a whole, favours compounds with a hit. Of some 83,000 tested, about 20% had one in any assay.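 48-hour exposure, single concentration, 96-well plates; percent growth endpoint where 0 means no net growth. Active: below 10.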 Values without a mark were called inactive. The source made the active and inactive calls.

Take `CCOC(=O)CSc1nc2sc3c(c2c(=O)n1-c1ccccc1)CCCCC3`: the growth in [1] is 104%; in test [2] it was 102%; in test [3], 112%; in test [4] it was 89.2%; in test [5], 93.4%; in test [6], 109%. Moreover, the growth in test [7] is 99.5%; in test [8], 101%; in [9] it was 112%; in test [10], 103%; in test [11], 103%; in test [12] it was 95.1%. Besides, the growth is 84.1% in test [13]; 102% in test [14]; 102% in [15]; 102% in test [16]; 105% in [17]; 97% in test [18]. Moreover, the growth in [19] was 102%.

Consider `CC(C)CCc1nc2ccc(NCc3ccc(OCCN4CCC(C)CC4)cc3)cc2[nH]1`, for which the growth is 67.4% in [1]; 40.3% in [2]; 90.8% in test [3]; 88.6% in [4]; 61.4% in [6]; 84.9% in test [20]. Moreover, the growth in [7] was 82.5%; in test [9] it was 75.7%; in test [10], 110%; in test [11], 78.5%; in test [12], 69.9%; in [13], 57.4%. The growth in [14] is 111%; in [15], 97.3%; in test [16], 64.8%; in test [17], 79.3%; in test [18], 67.3%; in test [19] it was 62.3%.

As to `C#Cc1c(I)n(C2OC(CO[Si](C)(C)C(C)(C)C)C3OC(C)(C)OC32)c(=O)[nH]c1=O` (centres undefined), the growth in [1] is -9.25% (active); in test [2], 38.6%; in test [4] it was 94.2%; in test [5], 3.76% (active); in [6] it was -61.1% (active); in [20] it was 96.6%. In addition, the growth in test [7] is 82.1%; in test [8] it was -80.6% (active); in test [9], -56.7% (active); in test [10] it was 59.9%; in test [11], 96.7%; in test [12], 89.7%. Besides, the growth in test [13] was -77.3% (active); in [14] it was -62.3% (active); in [15], 49.7%; in [16], 74.2%; in test [17] it was 102%; in test [18] it was -29.7% (active). The growth in test [19] is -25.5% (active).

For `C#CC#CC#CC#CC#CC#CC#CC#CC[C@@H]1OC[C@H](COC(=O)O[C@@H](C(=O)O[C@H]2C[C@@]3(O)[C@@H](OC(=O)c4ccccc4)[C@@H]4[C@]5(OC(C)=O)CO[C@@H]5C[C@H](O)[C@@]4(C)C(=O)[C@H](OC(C)=O)C(=C2C)C3(C)C)[C@@H](NC(=O)c2ccccc2)c2ccccc2)O1`, the growth in test [1] is 98.8%; in test [2] it was 4.07% (active); in test [4], 38.1%; in [5], 28.5%; in [6], 26.1%; in test [20], 48.7%. The growth in test [7] is 35%; in test [8] it was 34.3%; in test [9], 52.2%; in [10] it was 44.2%; in test [11] it was 65.8%; in test [12] it was 38.6%. Also, the growth in test [13] is 99.6%; in [14], 93.3%; in [15], 79.3%; in test [16], 71%; in [17] it was 21.3%; in test [18], 13.8%. Moreover, the growth in test [19] is 30.9%.

Consider `CCN1C(=O)N(CC)C2C1NN=c1s/c(=C\c3ccc([N+](=O)[O-])cc3)c(=O)n12` (centres undefined), for which the growth is 16.3% in test [1]; 5.2% (active) in [2]; 0.315% (active) in [3]; 31.6% in [4]; 32.6% in test [6]; 27.6% in [20]. Moreover, the growth is 27.7% in test [7]; 36.8% in test [8]; 64.1% in test [9]; 70.4% in test [10]; 52.3% in test [11]; 29.6% in test [12]. For the same molecule, the growth in test [13] was 37.5%; in test [14], 69.1%; in test [15] it was 41.9%; in [16], 37.1%; in [17], 18.6%; in test [18], 11.2%. Further, in test [19], the growth is 15.8%.

For `Cn1ccnc1C(=O)/C=C/c1ccc(C(=O)Nc2c(F)c(F)c(F)c(F)c2F)cc1`, the growth is -15.5% (active) in [1]; 1.2% (active) in test [2]; 7.64% (active) in [3]; 5.66% (active) in test [4]; 7.27% (active) in [6]; 53.1% in test [20]. In addition, the growth is 29.3% in test [7]; 82.5% in test [9]; 96.2% in test [10]; 25% in test [11]; 6.49% (active) in test [12]; -81.7% (active) in [13]. Also, the growth in test [14] is 20.4%; in test [15], -43% (active); in [16], 8.22% (active); in test [17], 76.7%; in [18], 2.63% (active); in [19], 2.64% (active).

For `O=C(/C=C/c1cccc([N+](=O)[O-])c1)c1ccc(Nc2nc(Nc3ccc(F)cc3)nc(Nc3ccc(Cl)cc3)n2)cc1`, the growth in [1] is 83.9%; in test [2] it was 88%; in [4], 100%; in test [6], 88.5%; in test [20], 87.6%; in test [7], 93.9%. Also, the growth in test [8] was 84.2%; in [9] it was 97.1%; in test [10] it was 70%; in [11], 79.5%; in test [12], 88.3%; in [13], 79.8%. The growth in test [14] was 141%; in test [15], 92%; in test [16] it was 91.4%; in [17], 110%; in [18] it was 43.6%; in test [19], 3.89% (active).

`CCOC(=O)C1=C(c2ccccc2)N=C2SC=C(c3cccc([N+](=O)[O-])c3)N2C1c1ccc(O)cc1` (centres undefined): the growth in test [1] is 97.7%; in test [2], 105%; in [4], 97%; in [5] it was 96.6%; in test [6], 94.8%; in test [20], 97.7%. In addition, the growth in test [7] was 92.7%; in test [8] it was 95.4%; in [9], 104%; in [10], 96.7%; in test [11] it was 99.3%; in [12], 96%. In addition, the growth in test [13] is 91%; in test [14], 104%; in test [15], 106%; in test [16], 94.3%; in test [17], 78.9%; in test [18], 98.1%. In addition, in test [19], the growth is 111%.
